hgDAF-12 ag: activates the H. glycines DAF-12 receptor ligand-binding domain | activation, % at 6.8 µM | HEK293 GAL4-hgDAF12 UAS-luciferase reporter, agonist luminescence; normalized to butyrate control | 370,000 tested, 1.8% active | AID 687014;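 active means activation above a cutoff set at the mean of all screened compounds plus 3 SD, cut at about 10% in these data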;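 further: 0% = DMSO wells and 100% = sodium butyrate wells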
DAX1 inh-1: inhibitors of DAX1 repression of SF-1 activated StAR promoter; HEK293T StAR-luciferase reporter, SF-1/DAX-1 repression relief; inhibition, % at 6.8 µM; 370,000 tested, 1.1% active;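 active means inhibition above the mean over all tested compounds plus 3 SD, cut at about 3.6% in these data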;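 further: 0% = DAX-1 cells with DMSO and 100% = cells lacking DAX-1 with DMSO; higher inhibition means more luminescence from relief of DAX-1 repression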
SMARCA2 activ: SMARCA2 function activation, primary screen; MG213 cells, MMTV-luciferase reporter, dexamethasone, overnight; activation, % at 9.1 µM; 370,000 tested, 1% active; AID 652017; in the data active means activation above about 7.8%;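 further: 0% = vehicle wells and 100% = reference activator wells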
hcDAF12 agonist: H. contortus DAF-12 activation, primary screen; HEK293 hcDAF-12 lit1-tk-luc reporter, luminescence; 0% DMSO, 100% Δ7-dafachronic acid; activation, % at 6.8 µM; 370,000 tested, 1.4% active; AID 652067;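 active means activation above the mean of all tested compounds plus 3 SD, cut at about 5.5% in these data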;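 further: 100% = response to 3 µM Δ7-dafachronic acid high control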
DAX1 inh-2: inhibits human nuclear receptor DAX1; inhibition, % at 6.75 µM; P51843; 340,000 tested, 0.99% active; AID 504766; HEK293 Gal4-DAX1 luciferase reporter, luminescence;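 active means inhibition above the mean over all tested compounds plus 3 SD, cut at about 4.2% in these data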;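 further: 0% = DAX1-transfected cells with DMSO and 100% = empty-vector control cells with DMSO; inhibition shows as a rise in luminescence from relieved DAX1 repression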
ssDAF-12 act: activators of S. stercoralis DAF-12 nuclear receptor; HEK293 ssDAF-12/GRIP1 lit1-tk-luc reporter, luminescence; % of 3 µM dafachronic acid response; activation, % at 6.8 µM; 370,000 tested, 1% active; AID 652126;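 active means activation above the mean over all tested compounds plus 3 SD, cut at about 0.9% in these data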;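 further: 0% = DMSO-only wells and 100% = 3 µM delta7-dafachronic acid wells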
SMARCA2 conf: confirmation of SMARCA2 (BRM) function activators; shares compounds with SMARCA2 activ; MG213 cells, MMTV-luciferase with dexamethasone, luminescence, overnight; MG213 cells expressing E1A, Rb sequestered; DMSO wells 0%, reference activator 100%; activation, % at 9.1 µM; 3,500 tested, 30% active; AID 652260;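 active means activation above its plate's cutoff, the mean activation of tested wells plus 3 SD, cut at about 7.9% in these data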
VP16 Luc act: GAL4-VP16 reporter activation counter-screen | shares compounds with SMARCA2 activ | HEK293 GAL4-VP16 pG5luc reporter, luciferase luminescence; scaled: DMSO wells 0%, SAHA wells 100% | activation, % at 9.1 µM | 3,500 tested, 41% active | AID 686939;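 active means activation above the solvent-only control well mean plus 3 SD, averaged across control plates, cut at about 5.2% in these data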
LXRb hcDAF ctr: LXR-beta agonism as hcDAF-12 counter-screen. shares compounds with hcDAF12 agonist. 3,400 tested, under 10 active. HEK293 Gal4-LXR tk-luc reporter, luminescence, 24 h; normalized: DMSO 0%, positive control 100%. AID 743027. activation, % at 6.8 µM;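 active means mean percent activation of the reporter above a cutoff set as the average over tested compounds plus their standard deviation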
Target sequence (P55055 whole entry, looked up, the tested form may be a part): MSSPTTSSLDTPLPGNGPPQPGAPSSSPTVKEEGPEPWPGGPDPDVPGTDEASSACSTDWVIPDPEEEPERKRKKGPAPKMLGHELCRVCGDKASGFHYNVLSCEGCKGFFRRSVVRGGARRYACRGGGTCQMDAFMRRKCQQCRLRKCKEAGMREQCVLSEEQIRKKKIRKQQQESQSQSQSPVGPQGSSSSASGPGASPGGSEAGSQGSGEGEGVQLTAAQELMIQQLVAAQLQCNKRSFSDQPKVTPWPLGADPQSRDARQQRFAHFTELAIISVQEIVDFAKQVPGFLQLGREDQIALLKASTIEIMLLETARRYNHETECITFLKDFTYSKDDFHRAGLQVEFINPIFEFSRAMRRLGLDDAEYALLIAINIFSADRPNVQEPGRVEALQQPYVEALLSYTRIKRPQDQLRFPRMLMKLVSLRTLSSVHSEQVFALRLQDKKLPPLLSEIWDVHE
hcDAF12 ag: hcDAF-12 agonism, confirmation assay. AID 743032. HEK293 hcDAF-12 lit1-tk-luc reporter, luminescence; % of Δ7-dafachronic acid response. activation, % at 6.8 µM. 3,400 tested, 61% active. shares compounds with hcDAF12 agonist;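 active means mean activation across triplicate tests above the threshold derived from the earlier primary screen, cut at about 5.5% in these data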;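 further: 0% = DMSO only wells and 100% = 3 µM Δ7-dafachronic acid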
Active calls of the source: *; . = no result shown. The list is not random: actives were taken first. Their share in the collection is about 4.8%.

SMILES	hgDAF-12 ag	DAX1 inh-1	SMARCA2 activ	hcDAF12 agonist	DAX1 inh-2	ssDAF-12 act	SMARCA2 conf	VP16 Luc act	others
O=[N+]([O-])c1ccc(SCCc2ccccn2)cc1	3	0	12*	2	1	-2	1	2
CCOc1ccccc1NC(=O)CSc1nc2ccccc2nc1N1CCOCC1	-2	0	-3	3	1	0	.	.
OCC1OC(n2cnc3c(SCc4ccccc4)ncnc32)C(O)C1O (stereo unspecified)	0	1	8.7*	0	1	-1	13*	1
CCOC(=O)c1ccc(-n2c(CN3CCN(CCO)CC3)nc3ccc([N+](=O)[O-])cc3c2=O)cc1	4	-1	9.5*	-1	2	-2	9.8*	1
COc1ccc(CN2C(=O)CSCCC2(C)c2nnnn2-c2c(C)cccc2C)cc1 (stereo unspecified)	-1	-1	-2	-2	.	-1	.	.
Nc1ccc(Nc2nc(-c3ccncc3)cs2)cc1	-1	0	13*	0	0	-2	11*	13*
O=C(Nc1ccccc1)C(=O)Nc1cccnc1	10	3	4	9.3*	1	1	.	.	LXRb hcDAF ctr=1;hcDAF12 ag=5
CC(=O)c1sc(NC(=O)CCS(=O)(=O)c2ccccc2)nc1C	3	2	11*	4	0	0	7.8*	0
CC(C)CC(=O)c1c(O)cc(O)c2c1OC1=C(C(=O)C(C)(C)C(=O)C1(C)C)C2CC(C)C (stereo unspecified)	-1	-1	-6	-1	.	0	.	.
CCN(CC(=O)Nc1ccc2c(c1)OCCO2)C(=O)COc1cc(C)ccc1Cl	-1	-1	-1	-1	0	-1	.	.
CC[n+]1c(/C=C/c2ccc(OC(C)=O)c(OC)c2)ccc2ccccc21	6	2	7	-1	1	0	.	.
O=C1CNC(=S)N1c1nc2ccccc2s1	5	1	28*	6.8*	1	0	10*	3	LXRb hcDAF ctr=0;hcDAF12 ag=8.0*
COC(C(=O)N/N=C(\C)c1ccc(C)cc1)c1ccccc1 (stereo unspecified)	-1	-1	1	-1	-1	-2	.	.
O=S(=O)([N-]c1nc2ccccc2nc1-n1cc[n+](Cc2ccccc2)c1)c1ccc(Br)cc1	1	0	11*	-1	.	-1	3	0
CCN(CC)CCN1C(=O)c2cccc3cc(N)cc(c23)C1=O	0	0	11*	7.6*	-2	0	26*	2	LXRb hcDAF ctr=0;hcDAF12 ag=5
O=C(c1cc2cc(F)ccc2[nH]1)N1CCc2ccccc21	13*	2	10*	16*	5.0*	1.9*	8	9.3*	LXRb hcDAF ctr=1;hcDAF12 ag=9.2*
CC(C)C[C@@H]1COc2cc(Br)ccc2S(=O)(=O)N1Cc1cn(CCC2OCCO2)nn1	0	-1	0	-1	.	-1	.	.
COC(=O)c1ccc(CC(=O)c2nc3ccccc3s2)cc1	1	1	10*	4	-1	1.0*	8.8*	6.9*
O=[N+]([O-])c1ccc2c(c1)-c1ccccc1C2=NO	3	-2	-3	-1	-1	-1	.	.
CN(C)CCCNc1nc2sc3c(c2c(=O)n1CCc1ccccc1)CCCCC3	-2	0	10*	-1	1	-1	-5	2
CCC(C(=O)NNC(=O)c1cnccn1)c1ccccc1 (stereo unspecified)	1	0	8.1*	-1	-1	-2	0	0
